Measurements from ChEMBL document CHEMBL4513216, “Probing the Open Global Health Chemical Diversity Library for Multistage-Active Starting Points for Next-Generation Antimalarials” (ACS Infect Dis, 2020).
Screen size: about 69,000 compounds; about 8,600 (12%) showed an effect of 50% or more. This is one part of a sample in which strong results are shown more often than they occur.

System: Plasmodium berghei
Assay: Screen against P. berghei liver stage (PbLuc), transformed with Luciferase, at 10uM
Assay type: functional, HepG2
Details: tested at 10 uM

| Structure (SMILES) | INHIBITION |
| --- | --- |
| NC(=O)Cn1c(CO)cnc1SCC(=O)NCc1ccccc1Cl | -20.8% |
| CN(C)C1COC2(CCN(S(=O)(=O)c3ccc(F)cc3)CC2)C1 (stereo not drawn) | 57.5% |
| c1coc(CN2CCC3(CC2)COCCN(CCN2CCCC2)C3)c1 | 0.923% |
| CCCNC(=O)c1cc2c(c3ccccc3n2C)n1C(=O)N(C)C | 26.2% |
| CCN1CCN(C(=O)c2cccn2Cc2ccccc2)CC1 | -4.94% |
| CCn1ccnc1CN1CCCC(CO)(CCCc2ccccc2)C1 (stereo not drawn) | 3.68% |
| Cc1ccc(N2CCN(C(=O)C3CN(C)C(=O)N3)CC2=O)cc1 (stereo not drawn) | 17.8% |
| Cc1cc(CNc2cccc(C(=O)N(C)c3ccccc3)c2)no1 | 45% |
| CCc1ccccc1OCCCN(C)C(=O)C1CCCN1C(N)=O (stereo not drawn) | -40.4% |
| O=C(NC1CCN(c2ccc(-c3ccccc3F)nn2)C1)c1cc[nH]n1 (stereo not drawn) | 49.5% |
| NCC(CO)Cc1ccc(OC(F)(F)F)cc1 (stereo not drawn) | 19% |
| CN(C)c1ncc(-c2cc(C(=O)NCCC#N)n(CC3CC3)c2)cn1 | -2.35% |
| O=C(NCc1ccco1)N(CCCO)C1CCCc2ccccc21 (stereo not drawn) | 11.9% |
| COc1ccc(-n2ncc(C(C)NC3Cc4ccccc4C3)c2C)cc1 (stereo not drawn) | 63.8% |
| CCCc1ccc(S(=O)(=O)NC(=O)CCC2CCCO2)cc1 (stereo not drawn) | 4.71% |
| Cc1ccc(NCCCNc2nccc(-c3cn(C)nc3C)n2)nc1 | 51.2% |
| COc1ccc(-c2cnc(N(C)C)nc2C2CNCCO2)cc1 (stereo not drawn) | 21.7% |
| Cc1ccsc1CN(CCN(C)C)C(=O)C1=NNC(=O)CC1 | 67.2% |
| CCc1nc(CCn2ccnc2-c2nccn2C)no1 | 65.6% |
| CCC(C)NC(=O)c1cc(Br)c2c(c1)OCCO2 (stereo not drawn) | 23.5% |

| Structure (SMILES) | INHIBITION |
| --- | --- |
| COc1nn(C)cc1C(=O)N1CCC(C)CC1 | 49.9% |
| Cc1nc2ccc(C(=O)N3C[C@@H](O)[C@H](N4CCN(C)CC4)C3)cc2[nH]1 | 46% |
| O=C(Cc1cccnc1)N1C[C@H]2CC[C@@H](C1)N(Cc1ccccc1)C2=O | 40.4% |
| COCc1cc(O)nc(C2CCCN(Cc3ccc(F)cc3)C2)n1 (stereo not drawn) | 39.7% |
| COC1C[C@@H]2CN(C(=O)c3ccc(C)s3)C[C@@H]2C1 (stereo partly drawn) | -16.55% |
| Cc1nc(C(=O)N2CCN(C(=O)C3CCC3)[C@@H]3CS(=O)(=O)C[C@@H]32)cs1 | 33.1% |
| CC(C#N)CSc1ccccc1NCC(=O)NCc1cccs1 (stereo not drawn) | 58.3% |
| Cc1cc(N2CCCC2c2nc(C)cc(CCC(=O)O)n2)ncn1 (stereo not drawn) | 9.93% |
| CC1CN(C(=O)NCc2cnn(-c3ccc(F)cc3F)c2)CCO1 (stereo not drawn) | -2.55% |
| Cn1cccc1C(=O)N1CCC2(CCCN(CC3CC3)C2=O)C1 (stereo not drawn) | 9.63% |
| Cc1cccnc1N1CCN(C(=O)C(C)n2ccnc2C(C)C)CC1 (stereo not drawn) | 17.9% |
| CC1(C(N)=O)CN(CC2CCC2)CCO1 (stereo not drawn) | -1.75% |
| CNc1snc(C)c1C(=O)N1CCCC(n2cc(C)cn2)C1 (stereo not drawn) | 58.5% |
| CCOCC1CN(C(=O)c2cnccn2)Cc2cnn(CC3CC3)c21 (stereo not drawn) | 6.6% |
| Fc1ccc(COCC2CCN(Cc3ccccn3)CC2)cc1 | -56.4% |
| COc1ccc(C2=Nn3c(CCCN)nnc3-c3ccccc3C2)cc1 | 18.4% |
| CN(Cc1ccncc1)C(CO)c1cccc(Br)c1 (stereo not drawn) | 4.52% |
| COCCNC(=O)C1CN(Cc2cccnc2)Cc2ccnn2C1 (stereo not drawn) | 35.7% |
| Cn1nc(C(=O)N2CCC(Oc3ccc(C#N)cn3)CC2)ccc1=O | 25.8% |
| Cc1nc(C)n(CC2CCCN2CCC(=O)NC2CCCC2)n1 (stereo not drawn) | -38.7% |

| Structure (SMILES) | INHIBITION |
| --- | --- |
| O=C1NCCN1C1CCN(CC(O)c2ccccc2F)CC1 (stereo not drawn) | 0.45% |
| O=C(CC1CN(Cc2ccccc2)CCO1)NC1CCSCC1 (stereo not drawn) | 35.1% |
| CNc1nc2c(s1)C(c1cc(Cl)ccc1F)CC(=O)N2 (stereo not drawn) | 35.8% |
| O=c1c(-c2ccnc(N3CCC[C@H]3CO)n2)cnc2sccn12 | -4.82% |
| COCCN1CCC2(CC1)CC(NC(=O)COC)c1ccccc1O2 (stereo not drawn) | -13.4% |
| COc1cccc(Nc2nc(N3CCCC3)nc3c2CNCC3)c1 | 42.5% |
| O=C(CCN1CCCO1)N1CCCC(CO)(CCCc2ccccc2)C1 (stereo not drawn) | -4.56% |
| CCOc1no[n+]([O-])c1-c1ccccc1 | 36.9% |
| CCN(CC)c1ncnc2c1CCN(c1ccc(C)nn1)CC2 | 52.1% |
| Cn1cc(N2C(=O)CC[C@@H]3[C@H]2CCN3CC2CCOCC2)cn1 | 8.52% |
| Clc1snnc1CN1CCCCC1Cn1cncn1 (stereo not drawn) | 10.8% |
| Clc1cc(CN2CCCC(Cn3cncn3)C2)c2ncccc2c1 (stereo not drawn) | 76.2% |
| CN(C)C(=O)N1Cc2nnn(CC3CC3)c2C(COCC2CC2)C1 (stereo not drawn) | -0.284% |
| COCCN1CCC(NCc2ccc(C#N)cc2)C1 (stereo not drawn) | 57.4% |
| Cc1cccc(-c2nc(C)nn2CC(=O)NC(C)C2CC2)c1 (stereo not drawn) | 33.3% |
| O=S(=O)(NC1CCOC1)c1ccc(C(F)(F)F)nc1 (stereo not drawn) | 34.5% |
| CCOC(=O)C1(Cc2cccc(OC)c2)CCN(Cc2ncc[nH]2)CC1 | 57.6% |
| CCC(CC)C(=O)n1ccn(S(=O)(=O)c2ccc(C)cc2)c1=O | 14.3% |
